Structures are written as SMILES.

One assay has as its system Plasmodium falciparum. The assay can be described thus: GSK_TCMDC: Inhibition of Plasmodium falciparum Dd2 in whole red blood cells, using parasite LDH activity as an index of growth. Test compounds present at 2uM. Format: functional.
Compound `COc1ccc(C=NN=c2cc(C)[nH]c3ccccc23)c2ccccc12` returned an Inhibition of 69%.
On the same count and under the same terms, then `Fc1ccc(COc2ccc(Nc3ncnc4ccc(I)cc34)cc2Cl)cc1`, with 30%; and `Cc1cc2nc(-c3ccc(/C=C/C(=O)NCc4ccc(Cl)c(Cl)c4)cc3)[nH]c2cc1C`, with 83%.
Take `Cl.N#Cc1ccc2c(c1)CCN(CCC1CCC(NC(=O)/C=C/c3nc4ccccc4s3)CC1)CC2` (stereo not given): the Inhibition is recorded as 0%.
`O=[N+]([O-])c1ccccc1C=NN=c1c2c([nH]c3ccccc13)CCCC2`: the Inhibition was determined as 99%.
Same read-out and setting: then `COc1cc2nc(N3CCC(CNC(=O)c4ccc(-c5ccc(C(=O)N(C)C)cc5O)cc4)CC3)nc(N)c2cc1OC`, with 90%; and `CCCCCN(C(=O)Nc1cc(C(F)(F)F)cc(C(F)(F)F)c1)C(C)c1nc2ccccc2c(=O)n1CC` (stereo not given), with 100%; and `COc1ccc(NC2=C(c3ccccc3)C(=O)c3ccccc32)cn1`, with 84%.
As to `CC(=O)c1cccc(NC(=O)NC2CCN(c3ccnc(Nc4ccc(F)cc4)n3)C2)c1` (stereo not given), the Inhibition is given as 94%.
In the case of `c1ccc(-c2cc3cccc(-c4nc5cnccc5[nH]4)c3o2)cc1`, the Inhibition is given as 95%.
The compound `CNC(=O)c1cc(Nc2nnc(-c3ccc(C)c(S(=O)(=O)NC4CCCCC4)c3)c3ccccc23)ccc1OC` registered an Inhibition of 61%.
The same measure, in the same setting: then `Cc1cc(NC(=O)NCCN2CCC(NC(=O)c3ccc(Cl)cc3)CC2)c2ccccc2n1`, with 54%.
As for `CC(C)CN(Cc1c(O)ccc2[nH]c(-c3ccc(F)cc3F)nc12)CC(C)C`, the Inhibition was determined as 92%.
`CC(C)(C)c1ccc(C(=O)N2CCC3(CC2)C(=O)N(CC(=O)NCC2CCCO2)CN3c2ccccc2)cc1` (stereo not given) registered an Inhibition of 100%.
Compound `Cc1cc(NC(=O)Nc2ccc(C#N)cc2)c2ccccc2n1` gave an Inhibition of 49%.
As for `COc1ccc(C(=O)CCC(=O)N(Cc2ccc(-c3ccc(CNCCc4ccc(S(C)(=O)=O)cc4)cn3)cc2)C(C)CN(C)C)cc1F.O=C(O)C(F)(F)F` (stereo not given), the Inhibition is listed as 85%.
`Cc1ccc(Cn2ncc(N3CCC(N)CC3)c(Cl)c2=O)cc1NC(=O)Nc1ccc(-c2ccccc2)cc1.O=C(O)C(F)(F)F` displayed an Inhibition of 25%.
Turning to `CCc1cc(C(=O)c2cccc(C)c2)c(NC(=O)CN2CCN(C(=O)c3ccco3)CC2)s1`, the Inhibition was found to be 85%.
`CC1(C)N=C(N)N=C(N)N1OCc1cc2ccccc2cc1CON1C(N)=NC(N)=NC1(C)C` registered an Inhibition of 51%.
Still for that read-out and setting: then `Oc1cc2c(cc1CN1CCN(Cc3ccccc3F)CC1)CCC2`, with 94%.
`O=C(Nc1cc(Cl)cc(Cl)c1)Nc1ccccc1C(=O)NC1CCCCC1` had an Inhibition of 100%.
As to `CN1CCN(CCCN(Cc2cccc(-c3ccc(CNC4CCCC4)cc3)c2)C(=O)CCC2CCCC2)CC1.O=C(O)C(F)(F)F`, the Inhibition is recorded as 84%.
Compound `Cc1cc(CNCCCCCCNCc2ccc(-c3ccccc3)cc2)ccc1O` returned an Inhibition of 0%.
Take `Cc1cccc(OC(C)C(=O)Nc2cc(C(F)(F)F)ccc2N2CCOCC2)c1` (stereo not given): the Inhibition stood at 98%.
Still for that read-out and setting: then `Cc1cc(-c2nc3ccc(N4CCN(C)CC4)cc3[nH]2)nn1Cc1cc(Cl)ccc1OCC(C)C.Cl`, with 67%.
In turn, `COc1ccc2nccc([C@@H](O)CN3CCC(NCc4cc5ccccc5[nH]4)CC3)c2c1.CS(=O)(=O)O` yielded an Inhibition of 41%.
Still for that read-out and setting: then `Fc1ccc2[nH]c(-c3ccc(-c4ccc(CNCCN5CCNCC5)cc4)s3)nc2c1.O=C(O)C(F)(F)F`, with 2%; and `Cl.N=c1n(CCN2CCCCC2)c2ccccc2n1CC(O)c1cccc(Br)c1` (stereo not given), with 33%; and `Clc1ccc(-c2[nH]c3ccccc3c2CN2CCC(N3CCCCC3)CC2)cc1`, with 15%.
Regarding `CNCc1cccc2nc(-c3csc(Cc4cc(Cl)ccc4OCC(C)C)n3)[nH]c12`, the Inhibition was determined as 33%.
`Cc1noc(C)c1-c1cccc(CNCc2ccc(-c3cccc(-c4nc5cc(F)ccc5[nH]4)c3)cc2)c1.O=C(O)C(F)(F)F` yielded an Inhibition of 84%.
In turn, `O=C(NC1CCN(CC2(c3ccccc3)CCCC2)CC1)c1n[nH]cc1Cl` came in with an Inhibition of 87%.
In turn, `CCOC(=O)NC1=NC(=N)N(OCc2ccc(Cl)c(Cl)c2)C(C)(C)N1` returned an Inhibition of 90%.
Same read-out and setting: then `Cc1cccc2nc(-c3ccc(-c4ccc(NC(=O)C(=O)c5cccn5C)cc4)cc3)[nH]c12`, with 15%; and `Cc1ccc([S+]([O-])Cc2ccc(Cl)cc2)cc1` (stereo not given), with 5%.
`COc1ccc(NC(=O)c2ccc(C=Cc3ccc(C(F)(F)F)cc3)cc2)cc1N1CCN(C)CC1` gave an Inhibition of 47%.
In turn, `Cl.Oc1ccc(-c2ccccc2)cc1CNC1CCCCC1` showed an Inhibition of 100%.
The same measure, in the same setting: then `O=S(=O)(c1cccc(C(F)(F)F)c1)N1CCC(CO)(Cc2cccc(C(F)(F)F)c2)CC1`, with 79%; and `CN(CCCCCNC(=O)/C=C/c1ccc(Cl)c(Cl)c1)CCc1c[nH]c2ccccc12`, with 18%; and `CC1(C)NC(N)=NC(=N)N1OCc1ccc(-c2ccccc2)cc1`, with 97%.

The next assay relates to HepG2. The assay can be described thus: GSK_TCMDC: Percent inhibition of human HepG2 cell line. Test compounds present at 10uM. Format: functional.
Consider `COc1ccc(C=NN=c2cc(C)[nH]c3ccccc23)c2ccccc12`, for which the Inhibition is on record as 26%.
On the same count and under the same terms, then `Fc1ccc(COc2ccc(Nc3ncnc4ccc(I)cc34)cc2Cl)cc1`, with 28%; and `Cc1cc2nc(-c3ccc(/C=C/C(=O)NCc4ccc(Cl)c(Cl)c4)cc3)[nH]c2cc1C`, with 32%; and `Cl.N#Cc1ccc2c(c1)CCN(CCC1CCC(NC(=O)/C=C/c3nc4ccccc4s3)CC1)CC2` (stereo not given), with 6%.
Compound `O=[N+]([O-])c1ccccc1C=NN=c1c2c([nH]c3ccccc13)CCCC2` gave an Inhibition of 0%.
For the compound `COc1cc2nc(N3CCC(CNC(=O)c4ccc(-c5ccc(C(=O)N(C)C)cc5O)cc4)CC3)nc(N)c2cc1OC`, the Inhibition is reported as 2%.
In turn, `CCCCCN(C(=O)Nc1cc(C(F)(F)F)cc(C(F)(F)F)c1)C(C)c1nc2ccccc2c(=O)n1CC` (stereo not given) yielded an Inhibition of 0%.
With `COc1ccc(NC2=C(c3ccccc3)C(=O)c3ccccc32)cn1`, the Inhibition stood at 0%.
`CC(=O)c1cccc(NC(=O)NC2CCN(c3ccnc(Nc4ccc(F)cc4)n3)C2)c1` (stereo not given) returned an Inhibition of 10%.
`c1ccc(-c2cc3cccc(-c4nc5cnccc5[nH]4)c3o2)cc1` came in with an Inhibition of 37%.
`CNC(=O)c1cc(Nc2nnc(-c3ccc(C)c(S(=O)(=O)NC4CCCCC4)c3)c3ccccc23)ccc1OC`: the Inhibition came to 0%.
Same read-out and setting: then `Cc1cc(NC(=O)NCCN2CCC(NC(=O)c3ccc(Cl)cc3)CC2)c2ccccc2n1`, with 0%; and `CC(C)CN(Cc1c(O)ccc2[nH]c(-c3ccc(F)cc3F)nc12)CC(C)C`, with 11%.
The compound `CC(C)(C)c1ccc(C(=O)N2CCC3(CC2)C(=O)N(CC(=O)NCC2CCCO2)CN3c2ccccc2)cc1` (stereo not given) returned an Inhibition of 8%.
The compound `Cc1cc(NC(=O)Nc2ccc(C#N)cc2)c2ccccc2n1` returned an Inhibition of 88%.
`COc1ccc(C(=O)CCC(=O)N(Cc2ccc(-c3ccc(CNCCc4ccc(S(C)(=O)=O)cc4)cn3)cc2)C(C)CN(C)C)cc1F.O=C(O)C(F)(F)F` (stereo not given) came in with an Inhibition of 13%.
With `Cc1ccc(Cn2ncc(N3CCC(N)CC3)c(Cl)c2=O)cc1NC(=O)Nc1ccc(-c2ccccc2)cc1.O=C(O)C(F)(F)F`, the Inhibition turned out to be 29%.
The compound `CCc1cc(C(=O)c2cccc(C)c2)c(NC(=O)CN2CCN(C(=O)c3ccco3)CC2)s1` showed an Inhibition of 0%.
`CC1(C)N=C(N)N=C(N)N1OCc1cc2ccccc2cc1CON1C(N)=NC(N)=NC1(C)C` returned an Inhibition of 0%.
`Oc1cc2c(cc1CN1CCN(Cc3ccccc3F)CC1)CCC2` had an Inhibition of 2%.
The same measure, in the same setting: then `O=C(Nc1cc(Cl)cc(Cl)c1)Nc1ccccc1C(=O)NC1CCCCC1`, with 12%.
The same measure, in the same setting: then `CN1CCN(CCCN(Cc2cccc(-c3ccc(CNC4CCCC4)cc3)c2)C(=O)CCC2CCCC2)CC1.O=C(O)C(F)(F)F`, with 16%; and `Cc1cc(CNCCCCCCNCc2ccc(-c3ccccc3)cc2)ccc1O`, with 90%.
The same measure, in the same setting: then `Cc1cccc(OC(C)C(=O)Nc2cc(C(F)(F)F)ccc2N2CCOCC2)c1` (stereo not given), with 2%.
Compound `Cc1cc(-c2nc3ccc(N4CCN(C)CC4)cc3[nH]2)nn1Cc1cc(Cl)ccc1OCC(C)C.Cl` came in with an Inhibition of 41%.
As to `COc1ccc2nccc([C@@H](O)CN3CCC(NCc4cc5ccccc5[nH]4)CC3)c2c1.CS(=O)(=O)O`, the Inhibition amounted to 75%.
As to `Fc1ccc2[nH]c(-c3ccc(-c4ccc(CNCCN5CCNCC5)cc4)s3)nc2c1.O=C(O)C(F)(F)F`, the Inhibition is listed as 24%.
Consider `Cl.N=c1n(CCN2CCCCC2)c2ccccc2n1CC(O)c1cccc(Br)c1` (stereo not given), for which the Inhibition was determined as 25%.
`Clc1ccc(-c2[nH]c3ccccc3c2CN2CCC(N3CCCCC3)CC2)cc1`: the Inhibition is on record as 5%.
On the same count and under the same terms, then `CNCc1cccc2nc(-c3csc(Cc4cc(Cl)ccc4OCC(C)C)n3)[nH]c12`, with 9%; and `Cc1noc(C)c1-c1cccc(CNCc2ccc(-c3cccc(-c4nc5cc(F)ccc5[nH]4)c3)cc2)c1.O=C(O)C(F)(F)F`, with 37%.
`O=C(NC1CCN(CC2(c3ccccc3)CCCC2)CC1)c1n[nH]cc1Cl` had an Inhibition of 0%.
As to `CCOC(=O)NC1=NC(=N)N(OCc2ccc(Cl)c(Cl)c2)C(C)(C)N1`, the Inhibition is recorded as 66%.
The same measure, in the same setting: then `Cc1cccc2nc(-c3ccc(-c4ccc(NC(=O)C(=O)c5cccn5C)cc4)cc3)[nH]c12`, with 40%.
Compound `Cc1ccc([S+]([O-])Cc2ccc(Cl)cc2)cc1` (stereo not given) gave an Inhibition of 8%.
Consider `COc1ccc(NC(=O)c2ccc(C=Cc3ccc(C(F)(F)F)cc3)cc2)cc1N1CCN(C)CC1`, for which the Inhibition is 46%.
`Cl.Oc1ccc(-c2ccccc2)cc1CNC1CCCCC1` yielded an Inhibition of 24%.
Turning to `O=S(=O)(c1cccc(C(F)(F)F)c1)N1CCC(CO)(Cc2cccc(C(F)(F)F)c2)CC1`, the Inhibition is recorded as 3%.
As to `CN(CCCCCNC(=O)/C=C/c1ccc(Cl)c(Cl)c1)CCc1c[nH]c2ccccc12`, the Inhibition is 40%.
The compound `CC1(C)NC(N)=NC(=N)N1OCc1ccc(-c2ccccc2)cc1` gave an Inhibition of 64%.

Source of the values: ChEMBL document CHEMBL1157539, “Thousands of chemical starting points for antimalarial lead identification” (Nature, 2010).
